From ChEMBL document CHEMBL1961873, “Compounds: GSK PKIS; Assays: Nanosyn kinase panel” (2012)

Columns and labels:
[1] = biological target: Ribosomal protein S6 kinase alpha-6 (Homo sapiens) (UniProt Q9UK32); details: at 1 µM;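 further: each value is a mean inhibition of RSK4 from a GSK PKIS panel screen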
[2] = biological target: T1, Serine/threonine-protein kinase Sgk1 (Homo sapiens) (UniProt O00141); details: at 0.1 µM
T1 sequence (whole entry): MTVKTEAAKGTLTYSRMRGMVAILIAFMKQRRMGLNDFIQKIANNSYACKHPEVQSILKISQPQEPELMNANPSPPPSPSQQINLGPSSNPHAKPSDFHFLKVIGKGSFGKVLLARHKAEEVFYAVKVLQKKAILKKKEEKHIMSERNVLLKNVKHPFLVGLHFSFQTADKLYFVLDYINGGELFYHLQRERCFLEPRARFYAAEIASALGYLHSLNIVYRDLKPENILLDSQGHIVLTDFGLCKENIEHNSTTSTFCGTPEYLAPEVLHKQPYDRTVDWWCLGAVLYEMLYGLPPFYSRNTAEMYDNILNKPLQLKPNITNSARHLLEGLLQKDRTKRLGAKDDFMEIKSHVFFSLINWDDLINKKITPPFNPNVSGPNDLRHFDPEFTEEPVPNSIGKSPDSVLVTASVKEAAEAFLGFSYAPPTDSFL

[3] = biological target: T1, Serine/threonine-protein kinase Sgk1 (Homo sapiens); details: at 1 µM
[4] = biological target: T2, Serine/threonine-protein kinase Sgk2 (Homo sapiens) (UniProt Q9HBY8); details: at 0.1 µM
T2 sequence (whole entry): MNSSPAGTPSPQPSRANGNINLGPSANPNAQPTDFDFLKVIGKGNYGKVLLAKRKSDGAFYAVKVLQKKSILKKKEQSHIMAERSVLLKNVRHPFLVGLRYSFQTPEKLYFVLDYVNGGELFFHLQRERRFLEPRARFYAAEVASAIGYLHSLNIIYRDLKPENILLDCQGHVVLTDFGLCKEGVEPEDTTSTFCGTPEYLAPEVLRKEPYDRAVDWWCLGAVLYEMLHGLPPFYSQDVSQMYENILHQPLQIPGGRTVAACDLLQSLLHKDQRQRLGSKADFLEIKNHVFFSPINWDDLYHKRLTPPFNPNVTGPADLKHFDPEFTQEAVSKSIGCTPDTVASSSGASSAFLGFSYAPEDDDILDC

[5] = biological target: T2, Serine/threonine-protein kinase Sgk2 (Homo sapiens); details: at 1 µM
[6] = biological target: T3, Serine/threonine-protein kinase Sgk3 (Homo sapiens) (UniProt Q96BR1); details: at 0.1 µM
T3 sequence (whole entry): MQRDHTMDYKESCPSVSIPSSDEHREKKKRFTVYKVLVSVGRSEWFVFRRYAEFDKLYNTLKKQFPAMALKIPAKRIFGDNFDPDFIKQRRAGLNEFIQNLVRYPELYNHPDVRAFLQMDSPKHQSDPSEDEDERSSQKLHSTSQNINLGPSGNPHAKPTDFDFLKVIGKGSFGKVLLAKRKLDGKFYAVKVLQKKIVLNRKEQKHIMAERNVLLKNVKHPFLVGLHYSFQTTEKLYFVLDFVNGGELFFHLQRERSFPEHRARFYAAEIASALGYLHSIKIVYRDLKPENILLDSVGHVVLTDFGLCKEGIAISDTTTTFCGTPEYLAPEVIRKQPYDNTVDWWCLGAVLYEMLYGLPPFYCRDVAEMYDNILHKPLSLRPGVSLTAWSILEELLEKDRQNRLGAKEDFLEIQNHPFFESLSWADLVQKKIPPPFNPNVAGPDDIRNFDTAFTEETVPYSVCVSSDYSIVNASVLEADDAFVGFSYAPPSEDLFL

[7] = biological target: T3, Serine/threonine-protein kinase Sgk3 (Homo sapiens); details: at 1 µM
[8] = biological target: 5'-AMP-activated protein kinase catalytic subunit alpha-1 (Homo sapiens) (UniProt Q13131); details: at 0.1 µM
[9] = biological target: 5'-AMP-activated protein kinase catalytic subunit alpha-1 (Homo sapiens) (UniProt Q13131); details: at 1 µM
[10] = biological target: 5'-AMP-activated protein kinase catalytic subunit alpha-2 (Homo sapiens) (UniProt P54646); details: at 0.1 µM
[11] = biological target: 5'-AMP-activated protein kinase catalytic subunit alpha-2 (Homo sapiens) (UniProt P54646); details: at 1 µM
[12] = biological target: T4, NUAK family SNF1-like kinase 1 (Homo sapiens) (UniProt O60285); details: at 0.1 µM
T4 sequence (whole entry): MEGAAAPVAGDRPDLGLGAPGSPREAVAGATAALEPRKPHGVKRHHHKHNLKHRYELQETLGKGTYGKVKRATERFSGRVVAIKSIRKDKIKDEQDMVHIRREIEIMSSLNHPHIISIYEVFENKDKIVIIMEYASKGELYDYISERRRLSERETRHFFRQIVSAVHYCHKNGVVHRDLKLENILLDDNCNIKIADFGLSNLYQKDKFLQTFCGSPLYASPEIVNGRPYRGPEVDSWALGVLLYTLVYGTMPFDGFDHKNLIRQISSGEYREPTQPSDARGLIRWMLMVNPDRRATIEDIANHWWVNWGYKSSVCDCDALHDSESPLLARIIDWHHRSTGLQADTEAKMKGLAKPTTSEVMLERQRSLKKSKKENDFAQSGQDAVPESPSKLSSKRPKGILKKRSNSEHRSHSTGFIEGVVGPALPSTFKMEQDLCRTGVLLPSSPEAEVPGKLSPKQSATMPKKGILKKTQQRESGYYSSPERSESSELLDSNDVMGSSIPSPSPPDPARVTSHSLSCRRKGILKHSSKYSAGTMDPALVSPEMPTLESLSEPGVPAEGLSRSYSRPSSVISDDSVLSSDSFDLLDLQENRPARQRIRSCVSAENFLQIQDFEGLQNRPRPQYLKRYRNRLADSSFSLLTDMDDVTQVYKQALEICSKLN

[13] = biological target: T4, NUAK family SNF1-like kinase 1 (Homo sapiens); details: at 1 µM
[14] = biological target: T5, Serine/threonine-protein kinase BRSK1 (Homo sapiens) (UniProt Q8TDC3); details: at 0.1 µM
T5 sequence (whole entry): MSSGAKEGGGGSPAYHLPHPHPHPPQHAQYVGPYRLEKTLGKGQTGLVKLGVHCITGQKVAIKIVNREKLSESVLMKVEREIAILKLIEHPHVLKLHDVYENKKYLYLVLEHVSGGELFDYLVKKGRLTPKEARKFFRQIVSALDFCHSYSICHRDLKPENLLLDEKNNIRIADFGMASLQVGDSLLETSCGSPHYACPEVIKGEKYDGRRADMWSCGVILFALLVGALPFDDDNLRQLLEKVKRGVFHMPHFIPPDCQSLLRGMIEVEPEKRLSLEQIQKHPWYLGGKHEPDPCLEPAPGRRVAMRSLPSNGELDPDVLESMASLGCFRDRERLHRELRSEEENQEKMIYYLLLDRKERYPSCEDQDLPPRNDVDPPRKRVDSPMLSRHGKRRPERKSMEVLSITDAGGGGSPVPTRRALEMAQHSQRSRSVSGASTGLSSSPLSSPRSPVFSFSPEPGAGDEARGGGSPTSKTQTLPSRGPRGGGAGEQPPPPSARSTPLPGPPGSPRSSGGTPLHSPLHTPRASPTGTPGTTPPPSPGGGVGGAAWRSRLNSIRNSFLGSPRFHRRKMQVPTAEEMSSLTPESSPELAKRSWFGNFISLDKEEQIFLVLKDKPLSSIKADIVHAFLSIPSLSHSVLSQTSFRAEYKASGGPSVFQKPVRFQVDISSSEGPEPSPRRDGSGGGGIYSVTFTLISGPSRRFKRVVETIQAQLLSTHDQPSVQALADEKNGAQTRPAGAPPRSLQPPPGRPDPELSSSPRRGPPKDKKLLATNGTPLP

[15] = biological target: T5, Serine/threonine-protein kinase BRSK1 (Homo sapiens); details: at 1 µM
[16] = biological target: T6, Serine/threonine-protein kinase BRSK2 (Homo sapiens) (UniProt Q8IWQ3); details: at 0.1 µM
T6 sequence (whole entry): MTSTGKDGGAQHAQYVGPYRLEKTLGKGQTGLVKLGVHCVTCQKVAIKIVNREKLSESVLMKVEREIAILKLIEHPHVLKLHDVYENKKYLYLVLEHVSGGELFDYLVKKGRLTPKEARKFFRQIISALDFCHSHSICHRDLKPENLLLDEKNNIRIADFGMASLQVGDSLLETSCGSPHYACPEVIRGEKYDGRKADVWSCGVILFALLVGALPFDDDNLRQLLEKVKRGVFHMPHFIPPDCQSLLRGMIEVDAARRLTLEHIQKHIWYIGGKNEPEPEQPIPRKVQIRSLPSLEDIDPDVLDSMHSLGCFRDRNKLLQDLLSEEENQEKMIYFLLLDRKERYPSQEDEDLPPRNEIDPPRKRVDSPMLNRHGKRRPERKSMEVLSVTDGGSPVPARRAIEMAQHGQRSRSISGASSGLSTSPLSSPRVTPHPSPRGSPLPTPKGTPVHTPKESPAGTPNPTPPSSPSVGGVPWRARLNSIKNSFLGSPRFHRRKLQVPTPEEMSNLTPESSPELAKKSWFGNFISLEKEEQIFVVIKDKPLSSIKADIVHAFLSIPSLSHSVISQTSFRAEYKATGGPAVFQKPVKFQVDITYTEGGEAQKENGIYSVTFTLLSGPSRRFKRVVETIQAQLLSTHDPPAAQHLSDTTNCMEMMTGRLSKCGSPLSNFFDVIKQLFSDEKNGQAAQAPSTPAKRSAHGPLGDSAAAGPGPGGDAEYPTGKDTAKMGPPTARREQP

[17] = biological target: T6, Serine/threonine-protein kinase BRSK2 (Homo sapiens); details: at 1 µM
[18] = biological target: Calcium/calmodulin-dependent protein kinase type 1D (Homo sapiens) (UniProt Q8IU85); details: at 0.1 µM
[19] = biological target: Calcium/calmodulin-dependent protein kinase type 1D (Homo sapiens) (UniProt Q8IU85); details: at 1 µM
[20] = biological target: Calcium/calmodulin-dependent protein kinase type II subunit alpha (Homo sapiens) (UniProt Q9UQM7); details: at 0.1 µM;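 further: reported values are averages (mean inhibition of CAMK2A)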
Chain of Calcium/calmodulin-dependent protein kinase type II subunit alpha (Homo sapiens) (Q9UQM7 whole entry): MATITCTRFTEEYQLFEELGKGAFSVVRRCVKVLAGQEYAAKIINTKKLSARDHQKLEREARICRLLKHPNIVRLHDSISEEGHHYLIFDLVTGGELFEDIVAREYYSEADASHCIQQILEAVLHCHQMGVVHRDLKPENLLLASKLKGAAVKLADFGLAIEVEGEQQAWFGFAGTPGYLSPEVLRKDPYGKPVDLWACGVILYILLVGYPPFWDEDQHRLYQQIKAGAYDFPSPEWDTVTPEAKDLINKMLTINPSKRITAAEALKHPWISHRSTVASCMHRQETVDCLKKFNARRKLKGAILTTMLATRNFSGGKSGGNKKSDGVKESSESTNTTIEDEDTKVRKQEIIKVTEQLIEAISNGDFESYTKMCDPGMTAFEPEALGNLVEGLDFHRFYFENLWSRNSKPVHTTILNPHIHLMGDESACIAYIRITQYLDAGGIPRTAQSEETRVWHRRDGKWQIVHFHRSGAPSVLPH

Chain of 5'-AMP-activated protein kinase catalytic subunit alpha-1 (Homo sapiens) (Q13131 whole entry, looked up): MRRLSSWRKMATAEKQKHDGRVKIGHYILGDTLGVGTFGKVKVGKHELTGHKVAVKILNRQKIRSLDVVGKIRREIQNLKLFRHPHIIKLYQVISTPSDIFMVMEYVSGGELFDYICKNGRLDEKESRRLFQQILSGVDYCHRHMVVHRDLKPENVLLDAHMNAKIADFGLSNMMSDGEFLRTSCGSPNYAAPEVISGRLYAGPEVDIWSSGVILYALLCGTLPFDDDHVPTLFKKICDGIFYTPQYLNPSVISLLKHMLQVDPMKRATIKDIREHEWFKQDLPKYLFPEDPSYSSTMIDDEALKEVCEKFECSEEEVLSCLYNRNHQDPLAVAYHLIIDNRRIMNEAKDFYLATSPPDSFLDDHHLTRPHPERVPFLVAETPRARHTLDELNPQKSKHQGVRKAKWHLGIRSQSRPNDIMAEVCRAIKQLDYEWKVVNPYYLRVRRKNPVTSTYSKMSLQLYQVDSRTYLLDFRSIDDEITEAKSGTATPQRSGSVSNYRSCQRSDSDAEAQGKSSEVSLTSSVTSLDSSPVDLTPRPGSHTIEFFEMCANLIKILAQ
Chain of 5'-AMP-activated protein kinase catalytic subunit alpha-2 (Homo sapiens) (P54646 whole entry, looked up): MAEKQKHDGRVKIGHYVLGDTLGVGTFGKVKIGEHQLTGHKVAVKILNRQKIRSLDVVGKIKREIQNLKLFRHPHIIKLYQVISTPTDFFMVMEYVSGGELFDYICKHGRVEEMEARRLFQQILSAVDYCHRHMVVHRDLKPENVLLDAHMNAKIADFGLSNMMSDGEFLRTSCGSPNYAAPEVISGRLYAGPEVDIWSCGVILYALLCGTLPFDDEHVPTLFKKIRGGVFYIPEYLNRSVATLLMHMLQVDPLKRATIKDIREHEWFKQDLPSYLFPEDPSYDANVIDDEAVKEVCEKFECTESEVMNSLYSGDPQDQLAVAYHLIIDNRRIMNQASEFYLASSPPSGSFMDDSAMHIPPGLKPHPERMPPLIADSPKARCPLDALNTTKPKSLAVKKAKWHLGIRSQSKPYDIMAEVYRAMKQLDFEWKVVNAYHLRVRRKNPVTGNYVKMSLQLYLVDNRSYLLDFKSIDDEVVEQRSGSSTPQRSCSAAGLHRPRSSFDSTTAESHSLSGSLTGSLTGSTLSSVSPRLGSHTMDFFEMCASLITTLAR
Chain of Calcium/calmodulin-dependent protein kinase type 1D (Homo sapiens) (Q8IU85 whole entry, looked up): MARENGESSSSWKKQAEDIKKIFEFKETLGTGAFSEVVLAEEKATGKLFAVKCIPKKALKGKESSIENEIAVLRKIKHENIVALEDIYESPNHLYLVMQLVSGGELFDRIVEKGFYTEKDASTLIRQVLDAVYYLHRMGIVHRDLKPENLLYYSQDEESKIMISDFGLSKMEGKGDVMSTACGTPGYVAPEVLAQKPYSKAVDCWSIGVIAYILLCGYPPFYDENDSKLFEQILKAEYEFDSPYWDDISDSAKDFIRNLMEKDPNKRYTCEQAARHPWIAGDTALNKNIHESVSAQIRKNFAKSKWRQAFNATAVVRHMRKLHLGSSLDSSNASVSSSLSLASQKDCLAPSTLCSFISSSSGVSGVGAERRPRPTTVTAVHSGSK
Chain of Ribosomal protein S6 kinase alpha-6 (Homo sapiens) (Q9UK32 whole entry): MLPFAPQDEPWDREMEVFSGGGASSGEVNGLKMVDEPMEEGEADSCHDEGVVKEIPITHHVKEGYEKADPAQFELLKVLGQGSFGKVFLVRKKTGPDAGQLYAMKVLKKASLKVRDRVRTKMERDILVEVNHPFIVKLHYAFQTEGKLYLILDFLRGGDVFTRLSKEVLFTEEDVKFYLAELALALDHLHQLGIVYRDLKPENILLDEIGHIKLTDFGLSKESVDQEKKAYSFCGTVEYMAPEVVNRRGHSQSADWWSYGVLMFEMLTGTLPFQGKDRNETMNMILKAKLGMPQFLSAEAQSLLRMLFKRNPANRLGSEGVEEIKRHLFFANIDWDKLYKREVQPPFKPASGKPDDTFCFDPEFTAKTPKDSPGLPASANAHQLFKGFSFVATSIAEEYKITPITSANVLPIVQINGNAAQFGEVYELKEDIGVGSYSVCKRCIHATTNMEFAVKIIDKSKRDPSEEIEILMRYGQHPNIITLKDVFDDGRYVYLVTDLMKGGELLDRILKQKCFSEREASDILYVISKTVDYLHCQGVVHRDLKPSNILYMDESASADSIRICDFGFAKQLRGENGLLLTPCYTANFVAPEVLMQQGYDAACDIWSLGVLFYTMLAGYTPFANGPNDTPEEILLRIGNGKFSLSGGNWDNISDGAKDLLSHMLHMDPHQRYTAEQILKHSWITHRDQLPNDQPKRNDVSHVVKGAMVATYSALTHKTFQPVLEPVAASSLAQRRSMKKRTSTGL

| Structure (SMILES) | inhibition [1] [%] | inhibition [2] [%] | inhibition [3] [%] | inhibition [4] [%] | inhibition [5] [%] | inhibition [6] [%] | inhibition [7] [%] | inhibition [8] [%] | inhibition [9] [%] | inhibition [10] [%] | inhibition [11] [%] | inhibition [12] [%] | inhibition [13] [%] | inhibition [14] [%] | inhibition [15] [%] | inhibition [16] [%] | inhibition [17] [%] | inhibition [18] [%] | inhibition [19] [%] | inhibition [20] [%] |
| --- | --- | --- | --- | --- | --- | --- | --- | --- | --- | --- | --- | --- | --- | --- | --- | --- | --- | --- | --- | --- |
| CCn1c(-c2nonc2N)nc2c(C#CC(C)(C)O)ncc(OC3CCNCC3)c21 | 5.51 | 2.06 | 4.36 | 5.71 | 16.4 | 11.2 | 53.4 | 40.5 | 82.6 | 12.1 | 43.3 | 6.16 | 42.9 | 1.45 | 10.5 | 2.8 | 19.2 | 1.83 | 8.97 | 3.85 |
| c1ccc(COc2ccc(Nc3ncnc4ccc(-c5ccco5)cc34)cc2)cc1 | -0.53 | 1.43 | 0.51 | -1.79 | 2.2 | -0.56 | 0.58 | 0.67 | 2.29 | -2.52 | 3.28 | -0.16 | -1.67 | -0.97 | 1.48 | 0.91 | 1.54 | 0.28 | 11.7 | 2.01 |
| COc1ccc(-c2oc3ncnc(N)c3c2-c2ccc(NC(=O)Nc3cc(C(F)(F)F)ccc3F)cc2)cc1 | 17.4 | 3.83 | 8.65 | 4.57 | 4.27 | 3.71 | 4.09 | 4.2 | 8.8 | 1.55 | 7.89 | 4.62 | 9.26 | 5.38 | 11.7 | 8.06 | 13.9 | 1.06 | 11.9 | 4.73 |
| CCn1c(-c2nonc2N)nc2cnc(Oc3cccc(NC(=O)c4ccc(N(C)C)cc4)c3)cc21 | 15.2 | 9.87 | 49.7 | 16.3 | 61.9 | 43.8 | 83.5 | 1.59 | 2.17 | 2.3 | 10.1 | 3.21 | 18.7 | 1.7 | 3.54 | 2.26 | 2.76 | 0.25 | 2.17 | 0.79 |
| CN1CCC(n2cnc(-c3ccc(F)cc3)c2-c2ccnc(N)n2)CC1 | 3.17 | 2.03 | 5.81 | 0.15 | 7.47 | 2.25 | 2.99 | 2.2 | 7.91 | -1.23 | 3.56 | -0.55 | 5.58 | 1.29 | 1.45 | 1.08 | 7.04 | 0.79 | 1.05 | 2.13 |
| CCCN1CCC(c2ccc(Nc3nc(Nc4cc(F)ccc4C(N)=O)c4cc[nH]c4n3)c(OC)c2)CC1 | 63.4 | 3.17 | 13.8 | 4.48 | 5.14 | 3.22 | 4.03 | 5.5 | 26.9 | 3.42 | 13.2 | 31.8 | 62.8 | 0.82 | 2.49 | 2.24 | 6.88 | 22.9 | 71.5 | 8.79 |
